The record followed here is ChEMBL document CHEMBL1961873, “Compounds: GSK PKIS; Assays: Nanosyn kinase panel” (2012).

Assay [1] has as its target MAP/microtubule affinity-regulating kinase 3 (Homo sapiens) (UniProt P27448). Conditions: at 1 µM.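 Further: reported values are averaged percent inhibition of MARK3.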
Assay [2] concerns the target T1, MAP/microtubule affinity-regulating kinase 4 (Homo sapiens) (UniProt Q96L34).
T1 sequence (whole entry): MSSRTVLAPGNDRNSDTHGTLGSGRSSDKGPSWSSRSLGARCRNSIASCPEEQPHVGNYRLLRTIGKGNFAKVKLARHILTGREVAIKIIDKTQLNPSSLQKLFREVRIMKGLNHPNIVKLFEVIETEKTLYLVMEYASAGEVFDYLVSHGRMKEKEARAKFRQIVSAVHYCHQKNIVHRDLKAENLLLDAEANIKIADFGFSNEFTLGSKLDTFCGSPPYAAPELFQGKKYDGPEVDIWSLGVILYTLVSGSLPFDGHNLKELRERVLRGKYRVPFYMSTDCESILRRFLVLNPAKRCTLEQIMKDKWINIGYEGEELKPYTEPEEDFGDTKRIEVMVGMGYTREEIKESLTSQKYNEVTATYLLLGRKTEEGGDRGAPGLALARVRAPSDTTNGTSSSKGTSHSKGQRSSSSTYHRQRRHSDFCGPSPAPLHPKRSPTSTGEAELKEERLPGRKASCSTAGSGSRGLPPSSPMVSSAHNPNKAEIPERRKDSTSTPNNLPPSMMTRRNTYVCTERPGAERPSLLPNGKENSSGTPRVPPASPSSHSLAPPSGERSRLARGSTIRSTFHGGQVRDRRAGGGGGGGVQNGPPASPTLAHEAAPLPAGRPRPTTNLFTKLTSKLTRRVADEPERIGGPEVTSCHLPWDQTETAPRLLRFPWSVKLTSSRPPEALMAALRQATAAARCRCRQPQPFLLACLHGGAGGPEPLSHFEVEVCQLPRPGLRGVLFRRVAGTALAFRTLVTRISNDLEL
To be noted: at 0.1 µM.

For assay [3], the target named is T1, MAP/microtubule affinity-regulating kinase 4 (Homo sapiens). Conditions: at 1 µM.
Assay [4] concerns the target Maternal embryonic leucine zipper kinase (Homo sapiens) (UniProt Q14680). To be noted: at 0.1 µM.
Assay [5] has the same target. Conditions: at 1 µM.
The target in assay [6] is MAP kinase-interacting serine/threonine-protein kinase 1 (Homo sapiens) (UniProt Q9BUB5). To be noted: at 0.1 µM.
The target is the same in assay [7]. To be noted: at 1 µM.
Assay [8] deals with MAP kinase-interacting serine/threonine-protein kinase 2 (Homo sapiens) (UniProt Q9HBH9). To be noted: at 0.1 µM.
Assay [9] has the same target. To be noted: at 1 µM.
For assay [10], the target named is Serine/threonine-protein kinase MARK2 (Homo sapiens) (UniProt Q7KZI7). Conditions: at 0.1 µM.
The target is the same in assay [11]. Conditions: at 1 µM.
For assay [12], the target named is PAS domain-containing serine/threonine-protein kinase (Homo sapiens) (UniProt Q96RG2). Conditions: at 0.1 µM.
For assay [13] the target is unchanged. Conditions: at 1 µM.
Assay [14] concerns the target Phosphorylase b kinase gamma catalytic chain, skeletal muscle/heart isoform (Homo sapiens) (UniProt Q16816). To be noted: at 0.1 µM.
The target is the same in assay [15]. Conditions: at 1 µM.
Assay [16] has as its target T2, Phosphorylase b kinase gamma catalytic chain, liver/testis isoform (Homo sapiens) (UniProt P15735).
T2 sequence (whole entry): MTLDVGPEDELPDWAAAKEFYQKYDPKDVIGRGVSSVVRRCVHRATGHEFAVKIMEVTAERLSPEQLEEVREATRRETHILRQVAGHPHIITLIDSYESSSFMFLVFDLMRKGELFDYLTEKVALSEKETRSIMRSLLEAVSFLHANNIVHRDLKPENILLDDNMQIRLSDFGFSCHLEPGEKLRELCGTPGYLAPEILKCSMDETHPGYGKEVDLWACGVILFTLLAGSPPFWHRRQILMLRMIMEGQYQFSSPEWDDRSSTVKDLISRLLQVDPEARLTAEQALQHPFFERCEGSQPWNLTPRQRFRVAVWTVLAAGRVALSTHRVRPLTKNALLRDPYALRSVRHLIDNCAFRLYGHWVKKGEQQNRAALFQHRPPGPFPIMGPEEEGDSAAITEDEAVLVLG
Conditions: at 0.1 µM.

For assay [17], the target named is T2, Phosphorylase b kinase gamma catalytic chain, liver/testis isoform (Homo sapiens). To be noted: at 1 µM.
The target in assay [18] is Serine/threonine-protein kinase pim-1 (Homo sapiens) (UniProt P11309). Conditions: at 0.1 µM.
Assay [19] has the same target. To be noted: at 1 µM.
Assay [20] concerns the target Serine/threonine-protein kinase pim-2 (Homo sapiens) (UniProt Q9P1W9). Conditions: at 0.1 µM.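 Further: reported value is the mean percent inhibition of PIM2, measured in the GSK PKIS kinase inhibitor set screen.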

The structures appear in SMILES notation.

MAP/microtubule affinity-regulating kinase 3 (Homo sapiens), sequence (P27448 whole entry, looked up): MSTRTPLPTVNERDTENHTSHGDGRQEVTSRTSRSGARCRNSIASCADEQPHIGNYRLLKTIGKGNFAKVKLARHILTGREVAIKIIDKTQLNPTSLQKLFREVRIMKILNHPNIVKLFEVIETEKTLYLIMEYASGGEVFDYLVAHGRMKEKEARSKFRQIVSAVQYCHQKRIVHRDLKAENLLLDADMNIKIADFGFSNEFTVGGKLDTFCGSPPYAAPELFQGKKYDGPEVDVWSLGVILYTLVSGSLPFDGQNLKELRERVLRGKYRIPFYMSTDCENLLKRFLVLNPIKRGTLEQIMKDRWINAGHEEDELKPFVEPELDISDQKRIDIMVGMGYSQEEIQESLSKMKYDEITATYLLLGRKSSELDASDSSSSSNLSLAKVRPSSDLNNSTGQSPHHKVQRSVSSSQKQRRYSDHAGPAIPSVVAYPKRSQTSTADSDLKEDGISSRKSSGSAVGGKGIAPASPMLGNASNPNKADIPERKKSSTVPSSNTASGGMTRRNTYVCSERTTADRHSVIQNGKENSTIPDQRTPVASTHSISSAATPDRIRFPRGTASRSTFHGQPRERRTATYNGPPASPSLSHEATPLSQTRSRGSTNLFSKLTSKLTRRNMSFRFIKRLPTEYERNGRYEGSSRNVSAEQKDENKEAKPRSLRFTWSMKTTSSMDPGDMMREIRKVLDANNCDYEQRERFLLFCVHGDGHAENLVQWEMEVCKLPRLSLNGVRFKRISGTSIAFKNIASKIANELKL
Serine/threonine-protein kinase MARK2 (Homo sapiens), sequence (Q7KZI7 whole entry): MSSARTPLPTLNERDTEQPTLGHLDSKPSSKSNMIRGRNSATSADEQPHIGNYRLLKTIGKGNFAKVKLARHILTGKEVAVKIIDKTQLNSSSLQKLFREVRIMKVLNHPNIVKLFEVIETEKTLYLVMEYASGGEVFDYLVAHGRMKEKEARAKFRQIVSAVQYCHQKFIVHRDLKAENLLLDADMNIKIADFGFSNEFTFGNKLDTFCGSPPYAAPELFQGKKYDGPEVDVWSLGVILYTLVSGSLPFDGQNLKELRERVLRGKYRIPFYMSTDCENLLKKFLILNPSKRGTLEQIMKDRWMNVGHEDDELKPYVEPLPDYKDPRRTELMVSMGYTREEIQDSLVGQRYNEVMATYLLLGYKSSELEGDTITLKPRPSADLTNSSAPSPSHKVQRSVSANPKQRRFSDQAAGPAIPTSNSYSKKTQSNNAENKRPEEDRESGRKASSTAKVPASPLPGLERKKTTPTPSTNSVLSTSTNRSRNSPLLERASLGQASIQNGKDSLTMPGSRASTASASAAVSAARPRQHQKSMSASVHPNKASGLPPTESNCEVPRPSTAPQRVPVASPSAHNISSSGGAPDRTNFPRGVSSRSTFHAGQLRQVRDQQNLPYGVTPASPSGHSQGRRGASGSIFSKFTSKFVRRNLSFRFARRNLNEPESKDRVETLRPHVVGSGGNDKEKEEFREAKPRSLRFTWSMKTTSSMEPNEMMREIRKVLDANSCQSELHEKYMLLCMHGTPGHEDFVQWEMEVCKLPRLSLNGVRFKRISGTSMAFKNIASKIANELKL
Maternal embryonic leucine zipper kinase (Homo sapiens), sequence (Q14680 whole entry, looked up): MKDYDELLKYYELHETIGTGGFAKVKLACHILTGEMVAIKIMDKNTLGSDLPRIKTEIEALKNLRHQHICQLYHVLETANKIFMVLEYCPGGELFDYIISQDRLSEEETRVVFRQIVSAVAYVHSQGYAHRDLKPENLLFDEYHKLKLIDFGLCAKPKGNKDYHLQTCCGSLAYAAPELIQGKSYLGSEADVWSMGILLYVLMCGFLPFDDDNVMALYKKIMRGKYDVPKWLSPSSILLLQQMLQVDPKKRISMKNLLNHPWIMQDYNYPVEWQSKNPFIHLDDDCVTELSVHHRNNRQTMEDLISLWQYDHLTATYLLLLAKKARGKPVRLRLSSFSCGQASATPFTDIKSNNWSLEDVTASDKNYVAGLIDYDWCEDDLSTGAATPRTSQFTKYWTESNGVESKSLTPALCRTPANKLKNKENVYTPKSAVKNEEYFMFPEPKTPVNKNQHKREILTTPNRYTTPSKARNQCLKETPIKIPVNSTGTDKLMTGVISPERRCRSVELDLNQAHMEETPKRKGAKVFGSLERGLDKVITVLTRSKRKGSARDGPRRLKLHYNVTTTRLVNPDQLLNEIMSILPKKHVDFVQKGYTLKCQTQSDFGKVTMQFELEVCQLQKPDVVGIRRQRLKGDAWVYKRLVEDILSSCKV
Serine/threonine-protein kinase pim-1 (Homo sapiens), sequence (P11309 whole entry, looked up): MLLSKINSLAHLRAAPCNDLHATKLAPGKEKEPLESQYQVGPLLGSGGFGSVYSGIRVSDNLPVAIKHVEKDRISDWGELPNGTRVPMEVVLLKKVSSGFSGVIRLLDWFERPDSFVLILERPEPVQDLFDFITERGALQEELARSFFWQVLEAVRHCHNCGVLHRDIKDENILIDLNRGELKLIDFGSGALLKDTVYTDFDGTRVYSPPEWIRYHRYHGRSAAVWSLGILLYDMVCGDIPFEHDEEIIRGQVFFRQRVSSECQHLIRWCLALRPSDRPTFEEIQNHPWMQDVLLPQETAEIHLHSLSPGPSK
PAS domain-containing serine/threonine-protein kinase (Homo sapiens), sequence (Q96RG2 whole entry, the tested form may be a part): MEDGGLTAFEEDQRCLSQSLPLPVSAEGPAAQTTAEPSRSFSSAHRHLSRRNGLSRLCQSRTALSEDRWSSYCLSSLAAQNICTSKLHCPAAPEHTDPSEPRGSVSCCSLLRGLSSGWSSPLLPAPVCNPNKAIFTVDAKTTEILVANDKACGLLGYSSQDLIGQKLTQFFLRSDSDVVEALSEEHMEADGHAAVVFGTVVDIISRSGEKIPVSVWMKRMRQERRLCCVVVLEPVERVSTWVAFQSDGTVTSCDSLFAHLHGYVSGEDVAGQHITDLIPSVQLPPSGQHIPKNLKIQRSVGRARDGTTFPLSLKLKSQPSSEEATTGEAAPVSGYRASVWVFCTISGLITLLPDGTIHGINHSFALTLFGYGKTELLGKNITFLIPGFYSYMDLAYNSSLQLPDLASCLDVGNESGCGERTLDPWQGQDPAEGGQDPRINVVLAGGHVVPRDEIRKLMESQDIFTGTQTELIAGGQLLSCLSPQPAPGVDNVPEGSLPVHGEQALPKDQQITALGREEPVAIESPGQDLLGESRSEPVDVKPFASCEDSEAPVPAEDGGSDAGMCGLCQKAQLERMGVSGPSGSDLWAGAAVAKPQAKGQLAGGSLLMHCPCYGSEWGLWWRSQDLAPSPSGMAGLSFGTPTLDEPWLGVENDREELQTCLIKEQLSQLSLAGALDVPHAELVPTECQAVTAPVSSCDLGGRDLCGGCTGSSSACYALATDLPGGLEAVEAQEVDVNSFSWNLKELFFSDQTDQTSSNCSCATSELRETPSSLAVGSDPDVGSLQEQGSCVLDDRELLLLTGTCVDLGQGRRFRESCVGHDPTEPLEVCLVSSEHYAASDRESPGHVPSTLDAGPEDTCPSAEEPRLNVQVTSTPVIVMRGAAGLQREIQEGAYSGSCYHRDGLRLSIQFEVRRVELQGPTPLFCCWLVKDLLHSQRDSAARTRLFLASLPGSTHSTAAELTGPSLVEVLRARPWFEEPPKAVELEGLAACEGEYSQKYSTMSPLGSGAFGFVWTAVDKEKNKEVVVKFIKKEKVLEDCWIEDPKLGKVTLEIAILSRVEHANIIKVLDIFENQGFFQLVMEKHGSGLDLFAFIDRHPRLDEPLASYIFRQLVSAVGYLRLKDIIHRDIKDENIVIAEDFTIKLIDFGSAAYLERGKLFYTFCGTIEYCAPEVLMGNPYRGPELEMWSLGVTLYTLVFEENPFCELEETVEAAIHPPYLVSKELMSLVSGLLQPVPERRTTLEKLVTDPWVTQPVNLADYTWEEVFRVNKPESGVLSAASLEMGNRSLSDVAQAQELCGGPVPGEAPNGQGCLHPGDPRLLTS
Phosphorylase b kinase gamma catalytic chain, skeletal muscle/heart isoform (Homo sapiens), sequence (Q16816 whole entry, looked up, canonical isoform): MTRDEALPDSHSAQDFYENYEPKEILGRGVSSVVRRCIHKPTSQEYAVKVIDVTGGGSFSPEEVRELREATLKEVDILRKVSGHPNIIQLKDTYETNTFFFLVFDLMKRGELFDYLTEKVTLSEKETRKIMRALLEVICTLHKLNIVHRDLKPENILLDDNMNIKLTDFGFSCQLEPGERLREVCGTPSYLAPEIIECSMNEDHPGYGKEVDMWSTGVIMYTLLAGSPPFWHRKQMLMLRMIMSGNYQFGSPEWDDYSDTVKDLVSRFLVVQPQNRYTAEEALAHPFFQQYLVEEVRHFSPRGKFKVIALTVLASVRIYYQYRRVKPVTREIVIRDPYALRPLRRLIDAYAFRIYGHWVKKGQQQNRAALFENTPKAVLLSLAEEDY
MAP kinase-interacting serine/threonine-protein kinase 2 (Homo sapiens), sequence (Q9HBH9 whole entry, looked up): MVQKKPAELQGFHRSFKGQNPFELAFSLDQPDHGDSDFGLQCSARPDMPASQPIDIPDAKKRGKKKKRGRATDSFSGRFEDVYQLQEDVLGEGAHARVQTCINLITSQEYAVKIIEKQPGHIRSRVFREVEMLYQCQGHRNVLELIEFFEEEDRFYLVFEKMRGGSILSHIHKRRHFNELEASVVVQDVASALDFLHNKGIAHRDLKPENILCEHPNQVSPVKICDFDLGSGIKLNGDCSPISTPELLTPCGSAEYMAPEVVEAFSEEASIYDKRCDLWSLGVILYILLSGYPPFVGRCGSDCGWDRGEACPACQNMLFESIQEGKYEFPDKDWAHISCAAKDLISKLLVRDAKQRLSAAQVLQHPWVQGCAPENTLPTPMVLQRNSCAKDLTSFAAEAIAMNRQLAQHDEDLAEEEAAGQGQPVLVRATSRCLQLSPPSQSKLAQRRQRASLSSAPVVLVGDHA
Serine/threonine-protein kinase pim-2 (Homo sapiens), sequence (Q9P1W9 whole entry, looked up): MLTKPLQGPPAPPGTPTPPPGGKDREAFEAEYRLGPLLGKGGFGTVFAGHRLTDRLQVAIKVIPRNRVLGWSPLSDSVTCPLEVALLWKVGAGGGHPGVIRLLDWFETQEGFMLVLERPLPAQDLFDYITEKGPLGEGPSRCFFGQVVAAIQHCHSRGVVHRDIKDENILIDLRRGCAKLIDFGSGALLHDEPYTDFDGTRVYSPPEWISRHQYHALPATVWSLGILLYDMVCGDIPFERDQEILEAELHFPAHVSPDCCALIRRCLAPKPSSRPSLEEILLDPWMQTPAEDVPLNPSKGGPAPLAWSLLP

For `NS(=O)(=O)c1ccc(N/N=C2\C(=O)Nc3ccc(C(=O)NCCc4c[nH]cn4)cc32)cc1`, the inhibition in assay [1] came to 49.1%; in assay [2] it was 11.8%; in assay [3] it was 56.3%; in assay [4], 82%; in assay [5], 98%; in [6], 2.81%. Besides, the inhibition in assay [7] amounted to 4.11%; in assay [8] it was 1.48%; in assay [9] it was 4.85%; in assay [10], 7.88%; in [11], 40.4%; in assay [12] it was 0.48%. Moreover, the inhibition is -3.06% in assay [13]; 14.2% in assay [14]; 58.7% in assay [15]; 8.35% in assay [16]; 24% in [17]; 10.5% in [18]. Further, the inhibition came out at 51.7% in [19] and 3.79% in assay [20].

Consider `Cc1ccc(C(=O)NC2CCCCC2)cc1-c1ccc(C(=O)NCC2CC2)cc1`, for which the inhibition stood at 2.82% in assay [1]; 1.51% in assay [2]; 1.5% in assay [3]; 1.92% in assay [4]; 2.41% in assay [5]; 1.78% in assay [6]. The inhibition was 2.58% in assay [7]; 0.32% in [8]; -0.44% in assay [9]; 0.34% in [10]; 0.99% in [11]; 1.33% in [12]. Moreover, the inhibition in assay [13] is -0.83%; in assay [14] it was 0.53%; in assay [15], -0.89%; in assay [16], 3.98%; in assay [17], 1.55%; in assay [18], -0.39%. Further, the inhibition is 0.56% in assay [19] and 1.02% in assay [20].

In the case of `c1cnn2ncc(-c3ccnc(Nc4ccc5c(c4)OCCO5)n3)c2c1`, the inhibition in assay [1] worked out at 24.8%; in [2], 3.11%; in assay [3] it was 16.4%; in assay [4] it was 11.6%; in assay [5] it was 51.6%; in [6], 3.95%. In addition, the inhibition in [7] was 14.5%; in assay [8], 4.36%; in [9] it was 25.9%; in assay [10] it was 0.05%; in [11], 14.3%; in assay [12], -0.33%. Besides, the inhibition in [13] was determined as 0.82%; in assay [14] it was 5.46%; in assay [15] it was 27.6%; in assay [16], 7.04%; in assay [17], 17.1%; in assay [18], 0.98%. Also, the inhibition in assay [19] amounted to 7.95%; in assay [20], 0.25%.

Regarding `Cn1cc(C=C2C(=O)Nc3cccnc32)c2ccccc21`, the inhibition amounted to 7.16% in [1]; 1.67% in assay [2]; 6.49% in [3]; 4.43% in assay [4]; 23.5% in [5]; 3.06% in assay [6]. The inhibition in assay [7] was 15.5%; in assay [8], 1.53%; in assay [9], 15.3%; in [10] it was 1.17%; in assay [11] it was 5.73%; in assay [12] it was -0.07%. The inhibition in assay [13] was -2.27%; in [14], 4.46%; in assay [15], 20.8%; in assay [16], 2.23%; in assay [17], 2.8%; in [18], 1.3%. The inhibition is 10.4% in assay [19] and 0.38% in [20].

As for `CN(C)c1cc2c(Nc3ccc4nc(Cc5ccccc5)[nH]c4c3)ncnc2cn1`, the inhibition in [1] is 5%; in assay [2] it was 2.82%; in assay [3], 3%; in assay [4], 6.98%; in assay [5], 11.4%; in assay [6], 3.69%. Also, the inhibition was 8.7% in assay [7]; 0.92% in [8]; 4.05% in assay [9]; 0.6% in assay [10]; 1.13% in assay [11]; 0.02% in assay [12]. For the same compound, the inhibition was -2.17% in [13]; 7.34% in assay [14]; 13.4% in assay [15]; 5.65% in assay [16]; 5.19% in assay [17]; 1.36% in assay [18]. Besides, the inhibition in [19] was 3.18%; in [20] it was -0.82%.

Take `COc1ccc(-c2nn3ncccc3c2-c2ccnc(Nc3ccc(Cl)c(C(F)(F)F)c3)n2)cc1`: the inhibition in assay [1] was 6.57%; in assay [2], 0.48%; in assay [3], 0.08%; in assay [4] it was 0.2%; in [5], 4.8%; in [6] it was -1.04%. Also, the inhibition is 5.69% in [7]; 1.9% in assay [8]; 2.43% in assay [9]; -0.27% in [10]; -0.83% in assay [11]; 0.24% in [12]. For the same compound, the inhibition in assay [13] was found to be 2.12%; in assay [14], 3.41%; in assay [15], 5.53%; in assay [16], 2.13%; in assay [17], 5.41%; in [18] it was 0.1%. Besides, the values for the inhibition in [19] and in assay [20] were 0.37% and 0.12%, respectively.

One may read the inhibition as the change of the read-out against control, counted positive when it falls.
